{
  "source": "paper PMC11006913",
  "assay_in_all_cases": "PBM; 200 nM protein, PBS",
  "details_in_all_cases": "dsDNA, one strand shown",
  "key": {"[1]": {"biological_target": "HOXB6 (Homo sapiens, UniProt P17509 132-218, K202E)", "sequence (P17509 132-218 K202E)": "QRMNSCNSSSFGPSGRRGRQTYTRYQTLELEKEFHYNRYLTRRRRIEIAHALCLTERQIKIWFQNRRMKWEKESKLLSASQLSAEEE"}, "[2]": {"biological_target": "HOXB6 (Homo sapiens, UniProt P17509 132-218)", "sequence (P17509 132-218)": "as the sequence (P17509 132-218 K202E) above, with E71K counted along it"}, "[3]": {"biological_target": "ALX4 (Homo sapiens, UniProt Q9H161 200-286, Q225E)", "sequence (Q9H161 200-286 Q225E)": "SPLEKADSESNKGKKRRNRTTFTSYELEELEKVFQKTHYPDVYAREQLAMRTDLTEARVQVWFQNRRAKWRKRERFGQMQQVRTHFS"}, "[4]": {"biological_target": "HOXC9 (Homo sapiens, UniProt P31274 178-260, R222W)", "sequence (P31274 178-260 R222W)": "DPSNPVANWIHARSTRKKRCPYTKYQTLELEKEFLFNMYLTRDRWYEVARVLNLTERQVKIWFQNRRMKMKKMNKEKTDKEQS"}},
  "data": [
    {"sequence": "AAGTACGA", "values": [
      {"measurement": "binding signal", "setting": "[1]", "result": "9.65 upbm affinity estimate (log intensity, higher = more binding, comparable within an allelic series)"},
      {"measurement": "binding signal", "setting": "[2]", "result": "10.3 upbm affinity estimate (log intensity, higher = more binding, comparable within an allelic series)"}
    ]},
    {"sequence": "AATAAATC", "values": [
      {"measurement": "binding signal", "setting": "[3]", "result": "10.8 upbm affinity estimate (log intensity, higher = more binding, comparable within an allelic series)"}
    ]},
    {"sequence": "AATAGTTC", "values": [
      {"measurement": "binding signal", "setting": "[1]", "result": "9.51 upbm affinity estimate (log intensity, higher = more binding, comparable within an allelic series)"},
      {"measurement": "binding signal", "setting": "[2]", "result": "10.1 upbm affinity estimate (log intensity, higher = more binding, comparable within an allelic series)"}
    ]},
    {"sequence": "CGCGTGCC", "values": [
      {"measurement": "binding signal", "setting": "[1]", "result": "9.06 upbm affinity estimate (log intensity, higher = more binding, comparable within an allelic series)"},
      {"measurement": "binding signal", "setting": "[2]", "result": "9.06 upbm affinity estimate (log intensity, higher = more binding, comparable within an allelic series)"}
    ]},
    {"sequence": "GGCAGCAC", "values": [
      {"measurement": "binding signal", "setting": "[1]", "result": "9.12 upbm affinity estimate (log intensity, higher = more binding, comparable within an allelic series)"},
      {"measurement": "binding signal", "setting": "[2]", "result": "9.12 upbm affinity estimate (log intensity, higher = more binding, comparable within an allelic series)"}
    ]},
    {"sequence": "AAATGGTC", "values": [
      {"measurement": "binding signal", "setting": "[1]", "result": "9.65 upbm affinity estimate (log intensity, higher = more binding, comparable within an allelic series)"},
      {"measurement": "binding signal", "setting": "[2]", "result": "10.6 upbm affinity estimate (log intensity, higher = more binding, comparable within an allelic series)"}
    ]},
    {"sequence": "AATAAATA", "values": [
      {"measurement": "binding signal", "setting": "[3]", "result": "11 upbm affinity estimate (log intensity, higher = more binding, comparable within an allelic series)"},
      {"measurement": "binding signal", "setting": "[4]", "result": "11 upbm affinity estimate (log intensity, higher = more binding, comparable within an allelic series)"}
    ]},
    {"sequence": "CCGAGCGC", "values": [
      {"measurement": "binding signal", "setting": "[1]", "result": "9.06 upbm affinity estimate (log intensity, higher = more binding, comparable within an allelic series)"},
      {"measurement": "binding signal", "setting": "[2]", "result": "9.04 upbm affinity estimate (log intensity, higher = more binding, comparable within an allelic series)"}
    ]},
    {"sequence": "GCACGTGC", "values": [
      {"measurement": "binding signal", "setting": "[1]", "result": "9.35 upbm affinity estimate (log intensity, higher = more binding, comparable within an allelic series)"},
      {"measurement": "binding signal", "setting": "[2]", "result": "9.36 upbm affinity estimate (log intensity, higher = more binding, comparable within an allelic series)"}
    ]},
    {"sequence": "CCCTCCGA", "values": [
      {"measurement": "binding signal", "setting": "[1]", "result": "9.02 upbm affinity estimate (log intensity, higher = more binding, comparable within an allelic series)"},
      {"measurement": "binding signal", "setting": "[2]", "result": "8.91 upbm affinity estimate (log intensity, higher = more binding, comparable within an allelic series)"}
    ]},
    {"sequence": "TAGAATGA", "values": [
      {"measurement": "binding signal", "setting": "[1]", "result": "9.57 upbm affinity estimate (log intensity, higher = more binding, comparable within an allelic series)"},
      {"measurement": "binding signal", "setting": "[2]", "result": "10.3 upbm affinity estimate (log intensity, higher = more binding, comparable within an allelic series)"}
    ]},
    {"sequence": "CCAGCGGA", "values": [
      {"measurement": "binding signal", "setting": "[1]", "result": "9.05 upbm affinity estimate (log intensity, higher = more binding, comparable within an allelic series)"},
      {"measurement": "binding signal", "setting": "[2]", "result": "8.93 upbm affinity estimate (log intensity, higher = more binding, comparable within an allelic series)"}
    ]},
    {"sequence": "AATAAAAG", "values": [
      {"measurement": "binding signal", "setting": "[3]", "result": "10.4 upbm affinity estimate (log intensity, higher = more binding, comparable within an allelic series)"},
      {"measurement": "binding signal", "setting": "[4]", "result": "11 upbm affinity estimate (log intensity, higher = more binding, comparable within an allelic series)"}
    ]},
    {"sequence": "CCGGCGCA", "values": [
      {"measurement": "binding signal", "setting": "[1]", "result": "9.01 upbm affinity estimate (log intensity, higher = more binding, comparable within an allelic series)"},
      {"measurement": "binding signal", "setting": "[2]", "result": "9.07 upbm affinity estimate (log intensity, higher = more binding, comparable within an allelic series)"}
    ]},
    {"sequence": "AAGCAGGC", "values": [
      {"measurement": "binding signal", "setting": "[1]", "result": "9.08 upbm affinity estimate (log intensity, higher = more binding, comparable within an allelic series)"},
      {"measurement": "binding signal", "setting": "[2]", "result": "9.05 upbm affinity estimate (log intensity, higher = more binding, comparable within an allelic series)"}
    ]},
    {"sequence": "GATGCCCC", "values": [
      {"measurement": "binding signal", "setting": "[1]", "result": "9.11 upbm affinity estimate (log intensity, higher = more binding, comparable within an allelic series)"},
      {"measurement": "binding signal", "setting": "[2]", "result": "8.96 upbm affinity estimate (log intensity, higher = more binding, comparable within an allelic series)"}
    ]},
    {"sequence": "GAGAGGGC", "values": [
      {"measurement": "binding signal", "setting": "[1]", "result": "8.82 upbm affinity estimate (log intensity, higher = more binding, comparable within an allelic series)"},
      {"measurement": "binding signal", "setting": "[2]", "result": "8.79 upbm affinity estimate (log intensity, higher = more binding, comparable within an allelic series)"}
    ]},
    {"sequence": "AGCCTAGG", "values": [
      {"measurement": "binding signal", "setting": "[1]", "result": "9.04 upbm affinity estimate (log intensity, higher = more binding, comparable within an allelic series)"},
      {"measurement": "binding signal", "setting": "[2]", "result": "9.03 upbm affinity estimate (log intensity, higher = more binding, comparable within an allelic series)"}
    ]},
    {"sequence": "ACCGTTAA", "values": [
      {"measurement": "binding signal", "setting": "[1]", "result": "9.66 upbm affinity estimate (log intensity, higher = more binding, comparable within an allelic series)"},
      {"measurement": "binding signal", "setting": "[2]", "result": "10.6 upbm affinity estimate (log intensity, higher = more binding, comparable within an allelic series)"}
    ]},
    {"sequence": "GCCGCCCA", "values": [
      {"measurement": "binding signal", "setting": "[1]", "result": "8.98 upbm affinity estimate (log intensity, higher = more binding, comparable within an allelic series)"},
      {"measurement": "binding signal", "setting": "[2]", "result": "8.99 upbm affinity estimate (log intensity, higher = more binding, comparable within an allelic series)"}
    ]}
  ]
}
